TTR transcr act = TTR transcription activators in neuroblastoma reporter cells, primary screen, cell-based, luminescence, SH-SY5Y, TTR promoter Gaussia luciferase; 100% = recombinant luciferase protein wells; activation, % at 16.7 µM; AID 1117267, 2014; actives 1.3% (n = 92,000);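 active means activation above the mean of all tested compounds plus 3 SD, cut at about 9.5% in these data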;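 further: cells exposed to compounds for one day before reading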
HuH7 TTR inh = TTR promoter reporter inhibitors in hepatoma cells, counter-screen for TTR transcription activator project, cell-based, luminescence, HuH7 hepatoma | shares compounds with TTR transcr act | HuH7 TTR promoter-Gaussia luciferase reporter | inhibition, % at 16.7 µM | actives 4% (n = 1,100) | AID 1117279, 2014;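 active means average inhibition above the solvent-only control wells' mean plus 3 SD, cut at about 15% in these data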;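 further: inhibitors lower well luminescence so higher value means more inhibition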
TTR up confirm = TTR transcription activators, retest, confirmation, cell-based, luminescence, SH-SY5Y, triplicate | 1,100 tested, under 10 active | activation, % at 16.7 µM | SHSY5Y TTR promoter Gaussia luciferase; 100% = purified Lucia enzyme wells, no cells | shares compounds with TTR transcr act;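 active means mean activation above a set limit taken from the earlier primary screen, cut at about 11% in these data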
Of the large screens only hits and unclear results are named; the others gave an inactive call (follow-up assays come after a bar, where shown). The sample as a whole holds a higher share of hits than the screen did.

COc1cc(C2NC(=O)NC(C)=C2C(=O)OC2CCCC(C)C2)cc(Br)c1O (stereo not drawn)	TTR transcr act 11 | HuH7 TTR inh inactive | TTR up confirm inactive
CCOC(=O)C1(Cc2cccc(Cl)c2)CCCN(C2CCN(C(C)=O)CC2)C1 (stereo not drawn)	none
CCC1CCCCN1C(=O)c1sc2ncnc(N(CC)CC)c2c1C (stereo not drawn)	none
Cn1nnnc1SCC(=O)Nc1nc(-c2ccc(F)c(F)c2)cs1	none
Cc1nc(CS(=O)(=O)c2ccccc2)cc(Sc2ccc(Cl)cc2)n1	none
COc1ccc(S(=O)(=O)Nc2ccccc2)cc1OC	none
O=C(Nc1nnc(-c2ccco2)o1)c1cccc(Cl)c1	none
O=C(Cc1ccc(-c2ccccc2)cc1)NCc1ccccc1	none
CC1(C)CC(=O)C=C(c2ccc(OC(F)(F)F)cc2)C1	TTR transcr act 12 | HuH7 TTR inh inactive | TTR up confirm inactive
O=[N+]([O-])c1cccc(-c2noc3c2-c2nc(Cc4cccc5ccccc45)sc2CC3)c1	TTR transcr act 34 | HuH7 TTR inh inactive | TTR up confirm inactive
O=C(N/N=C\c1cccs1)c1sccc1-n1cccc1	none
Cc1ccc2nc(SCC(=O)N3CCCC3)[nH]c2c1	none
O=C(CC[C@H]1O[C@@H](n2ccc(=O)[nH]c2=O)[C@H](O)[C@@H]1O)N[C@@H](Cc1ccccc1)C(=O)NCc1ccccc1	TTR transcr act 15 | HuH7 TTR inh inactive | TTR up confirm inactive
CCCn1c(=O)c2c(nc3n2CC(C)CN3Cc2ccccc2)n(C)c1=O (stereo not drawn)	none
COc1cccc(NC(=O)CN2C(=O)NC(CCc3ccccc3)C2=O)c1 (stereo not drawn)	none
O=c1ccn([C@@H]2O[C@H](CNCc3ccc(-n4cccn4)cc3)[C@@H](O)[C@H]2O)c(=O)[nH]1	none
COC(=O)[C@]12C[C@H](CC(=O)N3CCC(c4ccccc4)CC3)C(=O)N(Cc3ccccc3)C1=C[C@H](COCc1ccccc1)O[C@@H]2C	none
O=C(CSc1ccccc1)N1CCN(S(=O)(=O)c2cccs2)CC1	none
CCN(CC)C(=S)SCC(=O)Nc1ccc(S(N)(=O)=O)cc1	none
O=C(NCCc1ccccc1)OCc1cn(Cc2ccccc2Cl)nn1	none
C/C(=N\O)c1ccn(S(=O)(=O)c2ccc(Cl)cc2)c1	TTR transcr act 26 | HuH7 TTR inh inactive | TTR up confirm inactive
O=C(CCCNS(=O)(=O)c1cccs1)N1CCc2ccccc2C1	none
O=C1CN(c2nc(-c3cccnc3)nc3scc(-c4ccccc4)c23)CCN1	TTR transcr act 13 | HuH7 TTR inh inactive | TTR up confirm inactive
COc1ccc(N2CCC(CNC(=O)Nc3ccc(OC)cc3OC)C2)cc1 (stereo not drawn)	none
O=C(/C=C/c1ccco1)Nc1ccc(CN2CCOCC2)cc1	none
O=C(OCc1ccccc1F)c1cc2ccccc2cc1O	TTR transcr act 10.7 | HuH7 TTR inh inactive | TTR up confirm inactive
CCOC(=O)c1ccc2[nH]cc(C(C)=O)c(=O)c2c1	none
Cc1ccc2c(COC(=O)C3CC(=O)N(c4ccc5c(c4)OCCO5)C3)cc(=O)oc2c1 (stereo not drawn)	none
COc1ccccc1N(CC(=O)NCC1CCCO1)C(=O)CNS(=O)(=O)c1ccc(C)cc1 (stereo not drawn)	TTR transcr act 13.2 | HuH7 TTR inh inactive | TTR up confirm inactive
Cc1ccc(Sc2nnc(-c3ccccc3)cc2C#N)cc1	none
COc1cccc(C(=O)NCCC2=CCCCC2)c1OC	none
CCCC1NC(=O)c2cc3ccccc3cc2-n2c1nc1cc(Cl)ccc1c2=O (stereo not drawn)	none
CNC(=O)COC(=O)c1ccccc1NC(=O)c1ccco1	none
O=C(COC(=O)c1ccccc1O)Nc1ccc(S(=O)(=O)N2CCCCC2)cc1	none
Cc1cc(C)cc(-n2ncc3c2CCCC3NC(=O)c2cc(C)[nH]n2)c1 (stereo not drawn)	none
CSc1ccccc1C(=O)Nc1nccs1	none
CCOc1ccc(Oc2nc(NCC(C)C)nc(N(C)C)n2)nn1	none
COC(=O)c1cc(OC)c(OC)cc1NC(=S)Nc1cccc(Cl)c1	TTR transcr act 17
O=C(NCc1ccc(Cl)cc1)c1csc(-c2cccnc2)n1	none
O=C(Nc1ccc(C(=O)c2ccc(C(=O)O)c(C(=O)O)c2)cc1)c1ccccc1	none
Cc1ccc([N+](=O)[O-])cc1NC(=O)CNC1CCCCC1	TTR transcr act 17.4 | HuH7 TTR inh inactive | TTR up confirm inactive
C#CCOCCOCCOCCNc1nc(N2CCN(C(=O)Cn3cc(CCCN=C(N)N)nn3)CC2)nc(N2CCN(C(=O)Cn3cc(CC(C)O)nn3)CC2)n1 (stereo not drawn)	none
N#Cc1ccc(COC(=O)C2CCC(=O)N2)cc1 (stereo not drawn)	none
CC(=O)c1ccn(S(=O)(=O)c2ccc(Cl)cc2)c1	none
Cc1cccc(Cn2c(=O)c3c(nc4n3CCN4Cc3ccco3)n(C)c2=O)c1	none
COc1ccc(C(=O)N2CCC(=O)N(C(CO)Cc3ccccc3)CC2)cc1 (stereo not drawn)	TTR transcr act 13 | HuH7 TTR inh inactive | TTR up confirm inactive
Cc1ccc(NC(=O)C2CC(=O)N/C(=N/N=C/c3ccco3)S2)cc1 (stereo not drawn)	none
COc1ccc(-n2cc(CNCCCN3CCCC3=O)c(-c3ccccc3Cl)n2)cc1	none
Cc1nn(C(C)C)c(C)c1CN1CCCC(C(=O)c2cccc(OC(C)C)c2)C1 (stereo not drawn)	none
C/C(=C\c1cc(C(=O)O)c(C)o1)CO	none
CC(=O)c1ccc(NC(=O)C(C)OC(=O)C2CC(=O)N(c3ccc4c(c3)OCCO4)C2)cc1 (stereo not drawn)	none
CCOC(=O)c1c(C)[nH]c(C)c1C(=O)COC(=O)c1c(OC)cccc1OC	none
CC(C)c1ccc2[nH]c(O)c(N=NC(=S)NCCc3ccccc3)c2c1	TTR transcr act 12 | HuH7 TTR inh inactive | TTR up confirm inactive
COC(=O)[C@H]1C[C@@H]1[C@H](NC(=O)c1cc(C)on1)c1ccccc1	none
CC1(C)CC(=O)C2=C(C1)OC(N)=C(C#N)[C@@H]2c1ccccc1[N+](=O)[O-]	none
CCOc1ccc(OCC)c(NC(=O)C2CCCN(c3ncccn3)C2)c1 (stereo not drawn)	none
O=C(c1ccncc1)N(c1ccc(N2CCOCC2)cc1)C(c1ccccc1)c1nc2ccccc2[nH]1 (stereo not drawn)	none
COc1ccc(CN(C)C(=O)CCc2ccc(S(=O)(=O)N3CCCCCC3)cc2)c(OC)c1	none
O=C(c1ccoc1)N1CCCC(N2CCN(c3cccc(C(F)(F)F)c3)CC2)C1 (stereo not drawn)	none
Cc1ccccc1C(=O)c1ccccc1C(=O)c1ccccc1	none
N#Cc1ccc(C(=O)NCC(c2ccco2)N2CCCCC2)cc1 (stereo not drawn)	none
Cc1ccc(C)c(SCC(=O)NNC(=O)c2csc(N3CCOCC3)n2)c1	TTR transcr act 31 | HuH7 TTR inh inactive | TTR up confirm inactive
COc1ccc(N(C)S(=O)(=O)c2cccc(C(=O)OCC(=O)Nc3sc4c(c3C#N)CCCCC4)c2)cc1	none
COC(=O)c1cc(NC(=O)c2cc(-c3ccc(C(F)(F)F)cc3)oc2C(F)(F)F)ccc1N1CCOCC1	none
N/C(=N\OC(=O)CCCOc1ccccc1)c1ccccn1	none
